Our source for the growth values is PubChem BioAssay (NCI).

Structures are written as SMILES. The panel holds about 83,000 compounds, 20% with a hit somewhere; the sample as a whole holds those more often.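 For each line, cells grew in 96-well plates with the test compound present at a single concentration for 48 hours.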 A number with no mark means an inactive call. The source made the active and inactive calls. Rule for the calls: active = growth percent below 10; inactive = the rest.

Some test systems named below: HCT-15 colon; HT29 colon; SNB-75 CNS; SNB-19 CNS; U251 CNS; PC-3 prostate; SK-MEL-5 melanoma; UACC-62 melanoma; LOX IMVI melanoma; SK-MEL-28 melanoma; SK-MEL-2 melanoma; EKVX NSCLC; SN12C renal; UO-31 renal; TK-10 renal; ACHN renal; CAKI-1 renal; A498 renal; CCRF-CEM leukemia; MOLT-4 leukemia.
Holding throughout (experiment): NCI-60 one-dose screen, 48 h (100 = growth as untreated, 0 = no growth, -100 = all killed)
Holding throughout (details): 10 µM unless noted

With `O=C(CN1C(=O)S/C(=C\C(Cl)=C\c2ccccc2)C1=O)NC1C=CS(=O)(=O)C1` (stereo not given), the growth in the assay on HCT-15 colon is -18.1% (active); with HT29 colon, -6.75% (active); in the assay with SNB-75 CNS, 19%; in the assay with SNB-19 CNS, 40.4%; with U251 CNS, 16.9%; in the assay on PC-3 prostate, 19.7%. Moreover, the growth in the assay on SK-MEL-5 melanoma is 17.1%; in the assay on UACC-62 melanoma it was -19.2% (active); with LOX IMVI melanoma it was -73.5% (active); with SK-MEL-28 melanoma, -9.63% (active); with SK-MEL-2 melanoma, 9.43% (active); in the assay with EKVX NSCLC, 17.7%. Besides, the growth with SN12C renal was -13.2% (active); in the assay with UO-31 renal, -78% (active); in the assay on TK-10 renal, -14.7% (active); with ACHN renal, -57.5% (active); in the assay with CAKI-1 renal, 16.9%; with A498 renal, 97.2%. For the same compound, the growth in the assay on CCRF-CEM leukemia was 7.5% (active); with MOLT-4 leukemia, 4.12% (active).

In the case of `O=C(Nc1ccccc1C(=O)N/N=C(\c1ccccc1)c1ccccn1)c1ccccc1`, the growth is 25.7% with HCT-15 colon; 22.1% with HT29 colon; 64% with SNB-75 CNS; 27.9% in the assay on SNB-19 CNS; 10.8% in the assay with U251 CNS; 43.7% with PC-3 prostate. Besides, the growth in the assay with SK-MEL-5 melanoma is -20.9% (active); in the assay on UACC-62 melanoma, -10.4% (active); with LOX IMVI melanoma, 14.5%; in the assay on SK-MEL-28 melanoma, 31.9%; in the assay with SK-MEL-2 melanoma, 30.2%; with EKVX NSCLC, 10.1%. Further, the growth was 25.4% in the assay with SN12C renal; 8.85% (active) in the assay with UO-31 renal; 47.4% in the assay on TK-10 renal; 13.6% in the assay with ACHN renal; 16.9% in the assay on CAKI-1 renal; 16.5% in the assay with A498 renal. Further, the figures for the growth in the assay on CCRF-CEM leukemia and in the assay on MOLT-4 leukemia were -2.61% (active) and 2.47% (active), respectively.

As for `CCCCCO/N=C\c1c2c(O)c3c(O)c(C)c4c(c3c1O)C(=O)C(C)(O/C=C\C(OC)C(C)C(OC(C)=O)C(C)C(O)C(C)C(O)C(C)/C=C\C=C(\C)C(=O)N2)O4` (stereo not given), the growth with HCT-15 colon was 16.1%; in the assay with HT29 colon it was 2.51% (active); with SNB-75 CNS, 39.3%; with SNB-19 CNS it was 33.5%; in the assay with U251 CNS, 16.8%; with PC-3 prostate, 13.1%. For the same compound, the growth is 15.3% in the assay with SK-MEL-5 melanoma; 24.1% with UACC-62 melanoma; 23.2% with LOX IMVI melanoma; 39.5% with SK-MEL-28 melanoma; -37.7% (active) in the assay with SK-MEL-2 melanoma; 27.3% in the assay on EKVX NSCLC. The growth is 27.6% in the assay with SN12C renal; 17.8% with UO-31 renal; 38% in the assay on TK-10 renal; 29.6% in the assay on ACHN renal; 14.9% in the assay with CAKI-1 renal; 62.9% in the assay with A498 renal. The results for the growth in the assay with CCRF-CEM leukemia and in the assay on MOLT-4 leukemia were 18.6% and 14.4%, respectively.

`Nc1ncc(-c2ccc3ncnc(N4CCc5ccc(Cl)cc54)c3c2)cc1C(F)(F)F`: the growth in the assay with HCT-15 colon was 14.9%; with HT29 colon it was 9.27% (active); in the assay with SNB-75 CNS it was -23.4% (active); with SNB-19 CNS it was 32.7%; with U251 CNS, 28.4%; with PC-3 prostate, 15.4%. Moreover, the growth with SK-MEL-5 melanoma is 22.6%; in the assay with UACC-62 melanoma it was 10.5%; in the assay with LOX IMVI melanoma, 11.7%; in the assay on SK-MEL-28 melanoma it was 28.7%; in the assay with SK-MEL-2 melanoma it was 14.1%; in the assay with EKVX NSCLC, 6.87% (active). Moreover, the growth was 20.6% in the assay on SN12C renal; -12% (active) in the assay on UO-31 renal; -3.58% (active) in the assay with TK-10 renal; 11% in the assay with ACHN renal; -9.77% (active) in the assay with CAKI-1 renal; -62.5% (active) in the assay on A498 renal. The growth in the assay with CCRF-CEM leukemia was 21.6%; in the assay with MOLT-4 leukemia, 7.2% (active).

With `O=C1OCC2=C1C(c1cccc(C(F)(F)F)c1)c1cc3c(cc1N2CCO)OCCO3` (stereo not given), the growth in the assay on HCT-15 colon is 14.1%; in the assay with HT29 colon, 3.94% (active); in the assay on SNB-75 CNS it was 42.4%; with SNB-19 CNS, 23.4%; in the assay on U251 CNS, 14.7%; with PC-3 prostate, 26.2%. For the same compound, the growth in the assay with SK-MEL-5 melanoma is 22.9%; in the assay on UACC-62 melanoma, 39.9%; in the assay on LOX IMVI melanoma it was 37.4%; with SK-MEL-28 melanoma it was 50%; with SK-MEL-2 melanoma, 26.1%; in the assay with EKVX NSCLC it was 49.1%. Further, the growth in the assay on SN12C renal is 46%; in the assay with UO-31 renal, 47.4%; in the assay on TK-10 renal it was 54.4%; in the assay on ACHN renal, 33.7%; in the assay with CAKI-1 renal it was 30.5%; in the assay on A498 renal, 16%. Also, the growth in the assay with CCRF-CEM leukemia was 9.36% (active); in the assay on MOLT-4 leukemia it was 16.8%.

With `CN(C)CCN1C(=O)c2c(c3c4ccccc4n4c3c3c2c2ccccc2n3C2CC(O)C(O)C4(C)O2)C1=O` (stereo not given), the growth was 15.5% in the assay on HCT-15 colon; 6.62% (active) in the assay on HT29 colon; 23.3% with SNB-75 CNS; 17.1% with SNB-19 CNS; 17.9% in the assay on U251 CNS; 30.2% with PC-3 prostate. Besides, the growth is 34.4% in the assay on SK-MEL-5 melanoma; 21.8% with UACC-62 melanoma; 1.87% (active) with LOX IMVI melanoma; 64.5% in the assay on SK-MEL-28 melanoma; 32.6% in the assay with SK-MEL-2 melanoma; 46.8% in the assay on EKVX NSCLC. Also, the growth is 22.1% in the assay with SN12C renal; 24.1% in the assay with UO-31 renal; 24.6% in the assay with TK-10 renal; -12.6% (active) with ACHN renal; 19.6% with CAKI-1 renal; 32% in the assay on A498 renal. Also, the growth is 31.1% in the assay with CCRF-CEM leukemia and 0.948% (active) in the assay with MOLT-4 leukemia.
